# TRPV1 agonist = activates the human vanilloid receptor TRPV1 | AID 540275 | 320,000 compounds, 0.19% hits | activation, % at 8.33 µM | TRPV1-expressing cells, Fluo-8 calcium influx, agonist mode | Q8NER1; in the data active = activation above about 80%; inconclusive = between about 30% and that limit; note: 0% is about no effect
# Target sequence (Q8NER1 whole entry, looked up): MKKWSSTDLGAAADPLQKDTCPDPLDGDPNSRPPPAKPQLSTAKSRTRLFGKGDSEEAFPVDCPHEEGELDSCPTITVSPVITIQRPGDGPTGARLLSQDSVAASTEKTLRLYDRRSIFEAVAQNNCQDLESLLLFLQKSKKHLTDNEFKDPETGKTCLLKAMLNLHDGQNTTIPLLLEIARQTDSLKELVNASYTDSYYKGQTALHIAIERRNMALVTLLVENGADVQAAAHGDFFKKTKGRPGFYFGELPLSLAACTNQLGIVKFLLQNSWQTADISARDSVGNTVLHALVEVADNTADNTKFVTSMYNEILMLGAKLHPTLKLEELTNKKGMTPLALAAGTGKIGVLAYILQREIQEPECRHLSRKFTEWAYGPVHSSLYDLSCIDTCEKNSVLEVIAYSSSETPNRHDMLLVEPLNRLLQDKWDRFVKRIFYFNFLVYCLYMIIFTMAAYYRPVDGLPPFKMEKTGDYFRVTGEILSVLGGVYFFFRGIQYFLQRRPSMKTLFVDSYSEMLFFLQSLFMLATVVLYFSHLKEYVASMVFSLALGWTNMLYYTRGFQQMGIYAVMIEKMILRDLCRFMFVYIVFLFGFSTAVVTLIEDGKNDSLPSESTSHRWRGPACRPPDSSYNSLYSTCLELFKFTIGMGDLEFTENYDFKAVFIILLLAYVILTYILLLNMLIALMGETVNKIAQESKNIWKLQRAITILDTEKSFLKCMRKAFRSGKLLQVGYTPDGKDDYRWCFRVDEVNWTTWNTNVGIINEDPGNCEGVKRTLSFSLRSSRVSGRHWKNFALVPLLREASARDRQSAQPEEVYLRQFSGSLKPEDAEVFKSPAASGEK
#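 TRPV1-expressing cells were cultured overnight at 35.5C and loaded with Fluo-8 calcium dye for 40 to 90 min at room temperature. After a 10 s baseline, compound was added and calcium influx was read kinetically for 3 min (ex 480/em 520 nm).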
# TRPV1 PAM = potentiators of human vanilloid receptor 1 (TRPV1); Q8NER1; TRPV1-expressing cells, Fluo-8 calcium influx, capsaicin EC20 potentiation; potentiation, % at 8.33 µM; 320,000 compounds, 0.02% hits; AID 540277; in the data active = potentiation above about 80%; inconclusive = between about 30% and that limit; note: 0% is about no effect
#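 Fluo-8 calcium influx in TRPV1-expressing cells, kinetic read (ex 480/em 520 nm). Compound added and read 3 min for agonist activity, followed by capsaicin at EC20 final and 2 min further read for enhancement.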
# KCNH2 3.1 block = inhibitors of human KCNH2 3.1 potassium channel isoform; activity change, % (tested at about 1.8 µM); AID 720553; U2OS KCNH2 3.1, thallium flux FluxOr; hits give low values; 340,000 compounds, 0.95% hits;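 active = maximum activity change below -70%; inconclusive = maximum activity change from -70% to -50%; inactive = maximum activity change above -50%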;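 note: thallium influx rate constant from kinetic fluorescence after stimulation buffer; % is set by controls: 0 for no effect and ±100 for the full control effect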
#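 Channel expression came from 3.1 mutant virus (1.77 x 10^8 /mL) applied to suspended U2OS cells for 4 h. Flux was tracked with FluxOr dye plus Red40 quencher, and kinetic rate constants normalized to controls.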
# p53 reactivation = restores transcriptional activity of mutant p53; H1299 p53-A138V BP100-luciferase reporter, luminescence, 24 h; Potency, µM (highest dose often 92.2 µM), inactives show top-dose activity change, positive = activation, usual class: activators; 320,000 compounds, 0.063% hits; AID 504706; active = well fitted activation curve with a large enough effect; inconclusive = small, poorly fitted or top-dose-only effect; inactive = no such curve, though single readings can be large or run the other way; note: potency is the fitted concentration of half-maximal effect; % of control where 0% means no effect; nearly all actives have a fitted effect of over 45% in size
#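 H1299 (p53-null), stable ts p53-A138V + BP100-Luc; 1000 cells/well, Opti-MEM/10% FBS; cpd 4 pt, 1:5; 24 h, 37 deg C, 5% CO2; detection reagent 10 min RT; luminescence.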
# KCNH2 WT inh = blocks the wildtype human KCNH2 potassium channel | U2OS, BacMam KCNH2, thallium flux FluxOr; hits give low values | Q12809 | 340,000 compounds, 0.37% hits | activity change, % at 1.84 µM;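 active = maximum activity change below -70%; inconclusive = maximum activity change between -70% and -50%; inactive = maximum activity change above -50%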; note: % is set by controls: 0 for no effect and ±100 for the full control effect
#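 U2OS cells transduced with wild-type KCNH2 virus are loaded with FluxOr dye for 45 min, and thallium flux is measured in kinetic reads before and after stimulation buffer. Rate constants are normalized to DMSO controls.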
# ClpP mod = qHTS Assay for Activators of ClpP. ATP-dependent Clp protease proteolytic subunit (Bacillus subtilis (strain 168)), P80244. purified B. subtilis ClpP, FRET peptide cleavage, 20 min. Potency, µM (doses to about 57.5 µM), for inactives: at the top dose activity change, negative = active. 340,000 compounds, 1.9% hits. AID 651965, 2013; active = well fitted falling curve with a large enough effect; inconclusive = small, poorly fitted or top-dose-only effect; inactive = no such curve, though single readings can be large or run the other way; note: potency is the fitted concentration of half-maximal effect; the source files actives as falling curves though it sought activators and does not explain the sign; nearly all actives have a fitted effect of over 65% in size
#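 ClpP 10 microg/mL final, pH 8 Tris/KCl buffer with BSA, glycerol, Tween-20; compound pinned in; FRET-FV substrate; RT 20 min; Ex320/Em430; ΔFRET vs ADEP 5.8 microM, DMSO, no enzyme.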
# Numbers without * were called inactive; ? = inconclusive; . = no result shown; ! = a repeat was not active. Compounds with a hit are over-represented: about 2.6% of the library has one in this group of screens.
SMILES,TRPV1 agonist,TRPV1 PAM,KCNH2 3.1 block,p53 reactivation,KCNH2 WT inh,ClpP mod
COc1ccc(CN(C2CCCC2)S(=O)(=O)c2ccc(-n3cnnn3)cc2)cc1,17.9,2.7,-71.1*,.,-39.5,-2.5%
Cc1cccc(-c2cc(C(=O)NCc3ccccn3)c3ccccc3n2)c1,5.2,18.1,20.8,11.9%,0.9,-0.9%
C[C@@]12C(=O)N(CC3CCCO3)CC(=O)N1[C@H]1c3cc(Cl)ccc3OC[C@@H]1[C@@H]2c1ccccc1 (stereo partly drawn),.,.,-92.8*,-7.5%,2.7,-0.1%
CN(CC(=O)Nc1ccc(F)cc1)C(=O)CCc1nc2sc3c(c2c(=O)[nH]1)CCCC3,-2.9,4.4,-12.5,2.9%,-8.3,-1.0%
O=S(=O)(c1ccccc1)c1nnn2c1nc(NCc1cccs1)c1sccc12,.,.,.,.,.,-17.9%
COc1ccc(-c2nc(CCNC(=O)c3ccccc3)cs2)cc1OC,.,.,.,.,.,25.1µM*
COc1cccc(CNC(=O)C2CCC(CNS(=O)(=O)c3ccc4c(c3)CCCC(=O)N4)CC2)c1 (stereo not drawn),.,.,.,.,.,-0.6%
O=C1c2cccc3cccc(c23)C(=O)N1CC1CCN(S(=O)(=O)c2ccccc2)CC1,.,.,8.4,.,2.5,.
COCCCN(C(=O)c1ccco1)c1nc(-c2ccc(OC)cc2)cs1,3.9,0.3,-3.4,-66.8%,-2.7,-8.6%
COc1ccccc1-c1cc(C(=O)Nc2c(C)nn(Cc3ccc(Cl)cc3)c2C)no1,.,.,.,.,.,-3.0%
CSCCC(c1nc2ccccc2[nH]1)n1c(-c2ccc3ncccc3c2)nc2ccccc21 (stereo not drawn),.,.,.,.,.,-24.5%
COc1cc2c(NC3CCN(C(C)C)CC3)nc(N3CCCN(C)CC3)nc2cc1OCCCN(C)C,.,.,.,.,.,4.8%
COc1cccc(N2CCN(C(=O)c3ccc(=O)oc3)CC2C)c1 (stereo not drawn),.,.,0.4,6.6%,-5.9,28.2µM*
COc1ccc(CCNC(=O)Cn2c(=O)nc(-c3ccccc3)c3ccccc32)cc1OC,.,.,.,.,.,1.2%
CSc1oc(-c2ccc(F)cc2)nc1S(=O)(=O)c1ccccc1,?,-4.9,13.9,24.3%,-4.4,-15.3%
Clc1ccc(/C=N/Nc2ncnc3ccccc23)cc1Cl,?,-13.0,0.8,?,-2.0,28.2µM*
Cc1ccc(C)c(NC(=O)CN(C)C(=O)c2ccc3[nH]c4c(c3c2)CC(C)CC4)c1 (stereo not drawn),2.6,-1.4,-12.3,1.2%,7.4,-4.7%
O=C(c1cc(-c2ccc(Cl)cc2)on1)N1CCOCC1,.,.,3.9,22.3%,-3.5,1.3%
O=C(NC(c1ccccc1)c1ccccc1)c1cccc(S(=O)(=O)NCc2ccccc2)c1,1.4,2.6,-70.9*,-2.9%,-28.1,1.0%
COc1ccc(C(C)C)cc1S(=O)(=O)NCCc1c(C)[nH]c2c(Cl)cccc12,.,.,.,.,.,-3.3%
CCOC(=O)N1CCN(C(=O)c2cn(CCOC)c(=O)c3c2c2ccccc2n3C)CC1,0.9,6.9,-12.3,-8.1%,5.3,14.1µM*
N#Cc1nc(-c2ccc(OCc3ccc(Cl)cc3)cc2)oc1N1CCC(C(N)=O)CC1,0.3,?,-10.0,8.2%,-18.7,5.01µM*!
COc1ccc(Nc2ncnc3ccc(C)cc23)cc1,80.7*,16.0,37.6,12.6%,9.8,2.4%
CCSc1ncc(Cl)c(C(=O)Nc2nc3ccc(S(C)(=O)=O)cc3s2)n1,.,.,.,.,.,-1.5%
COc1ccc(NC(=O)C2CCCN(S(=O)(=O)c3ccc4c(c3)CCCC(=O)N4)C2)c(OC)c1 (stereo not drawn),.,.,.,.,.,-1.5%
SMILES,TRPV1 agonist,TRPV1 PAM,KCNH2 3.1 block,p53 reactivation,KCNH2 WT inh,ClpP mod
Cn1c(=O)n(C)c2cc([N+](=O)[O-])c(N3CCN(C(=O)c4ccccc4Cl)CC3)cc21,0.2,17.0,-14.1,0.8%,-0.7,-0.5%
CCCCOc1ccc(S(=O)(=O)NCc2csc(-c3ccc(OC)cc3)n2)cc1,.,.,.,.,.,12.6µM*
COc1ccccc1N1CCN(Cc2nc(N)nc(Nc3ccccc3)n2)CC1,11.7,-9.0,?,2.5%,46.1,-5.6%
Cc1cc(OCC(=O)OCC(=O)NCc2ccc3c(c2)OCO3)ccc1Cl,13.0,-8.5,-4.9,-0.1%,-5.4,-1.3%
Nc1nc(CN2CCCCCC2)nc(Nc2ccc(F)cc2)n1,-3.1,30.0,-72.5*,-0.2%,28.1,-1.2%
O=C(COc1ccccc1)NCC(c1ccco1)N1CCN(c2ccc(F)cc2)CC1 (stereo not drawn),-4.1,?,-12.9,-4.8%,2.6,.
CCCC[C@@H](CNC)NC[C@H](Cc1ccc(O)cc1)NCCc1ccc(OCC)cc1,4.2,9.8,-71.2*,6.5%,-24.4,-1.1%
CCN(CC1CCCN(CCc2cccc(F)c2)C1)C(=O)c1ccc(CSC)o1 (stereo not drawn),6.3,1.9,-83.5*,?,-49.3,-2.6%
COC(=O)c1ccc(CN2CCC(CO)(CCOc3ccccc3)CC2)cc1,4.4,0.0,-97.0*,8.8%,-5.0,-0.1%
Cc1ccc(CNc2nc(-c3ccco3)nn2C(=O)c2ccccc2[N+](=O)[O-])cc1,.,.,.,.,.,-2.3%
CCN(C(=O)c1cn(C)c(=O)c2cc(OC)c(OC)cc12)c1cc(OC)ccc1OC,2.6,?,4.6,1.0%,-5.5,-0.5%
Cc1ccccc1N=C1NN=C(c2ccccc2F)CS1,-1.9,6.2,-45.1,12.6µM*,1.7,-3.8%
CC(=O)N/N=c1\sc2ccccc2n1C,2.7,8.0,5.4,-3.0%,1.1,.
COC(=O)c1c(NC(=O)c2ccc(C)o2)sc2c1CCCCC2,6.4,0.7,-3.3,?,-11.5,31.6µM*
Clc1ccc2nc(C3CCN(Cc4nnnn4C4CCCCC4)CC3)[nH]c2c1,-1.1,-7.4,-28.1,-9.8%,-4.8,-3.0%
COc1ccc(OC)c(C(=O)CSc2nc3ncccc3[nH]2)c1,-0.3,-6.9,-14.0,-3.4%,-1.9,31.6µM*
CCCCCC(C(=O)O)C(C)CC(=O)NC1CCCCC1 (stereo not drawn),-0.4,24.8,1.2,-13.5%,6.1,12.6µM*
O=c1c2oc3ccccc3c2n(Cc2ccccc2F)c(=O)n1Cc1ccc2c(c1)OCO2,.,.,.,.,.,25.1µM*
COc1cc2c(cc1OC)C(C(=O)Nc1ccc(F)c(Cl)c1)CC(=O)N2 (stereo not drawn),-4.5,16.6,-110.2*,.,2.1,0.3%
COc1cc(C2Nc3ccccc3C(=O)N2c2ccccc2)c(Br)cc1OCC(=O)O (stereo not drawn),-3.3,10.2,24.8,16.2%,-1.3,31.6µM*
CC(=O)N1N=C(c2ccc(C(C)(C)C)cc2)OC1(C)C,4.5,2.4,-1.5,14.6%,-0.4,31.6µM*
COc1cc(C(=O)Nc2cc3c4c(c2)CC(=O)N4CCC3)cc(OC)c1OC,-2.9,4.7,-6.3,3.1%,4.3,15.8µM*
COC(=O)c1c(-c2ccccc2)oc2c1C(OCCO)CCC2 (stereo not drawn),.,.,.,.,.,4.7%
COc1ccc(-n2nc3c(N4CCCC(C(=O)NCc5ccccc5C)C4)nnc(C)c3c2C)cc1 (stereo not drawn),-0.3,1.4,.,.,.,28.2µM*

# Source: PubChem BioAssay (National Center for Advancing Translational Sciences (NCATS))
